The text below walks through data of PubChem BioAssay AID743101 (Vanderbilt Specialized Chemistry Center, 2013).

Calls of active or inactive are those of the source.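 The calls were made as follows: active = calcium signal above 60% of the peak acetylcholine response at the M5 receptor, called a positive modulator; inactive = the rest.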

The target in this assay is Muscarinic acetylcholine receptor M4 (Homo sapiens) (UniProt P08173). The assay is described as follows: human M4 receptor activity of M5 PAM candidates, counter-screen for M5 PAM project, cell-based, CHO-K1 hM4/Gqi5, Fluo-4 calcium flux, ACh EC20 (AID 743101). Particulars: Fluo-4, ACh EC20, at 30 µM (top of the series).
Chain of Muscarinic acetylcholine receptor M4 (Homo sapiens) (P08173 whole entry, looked up): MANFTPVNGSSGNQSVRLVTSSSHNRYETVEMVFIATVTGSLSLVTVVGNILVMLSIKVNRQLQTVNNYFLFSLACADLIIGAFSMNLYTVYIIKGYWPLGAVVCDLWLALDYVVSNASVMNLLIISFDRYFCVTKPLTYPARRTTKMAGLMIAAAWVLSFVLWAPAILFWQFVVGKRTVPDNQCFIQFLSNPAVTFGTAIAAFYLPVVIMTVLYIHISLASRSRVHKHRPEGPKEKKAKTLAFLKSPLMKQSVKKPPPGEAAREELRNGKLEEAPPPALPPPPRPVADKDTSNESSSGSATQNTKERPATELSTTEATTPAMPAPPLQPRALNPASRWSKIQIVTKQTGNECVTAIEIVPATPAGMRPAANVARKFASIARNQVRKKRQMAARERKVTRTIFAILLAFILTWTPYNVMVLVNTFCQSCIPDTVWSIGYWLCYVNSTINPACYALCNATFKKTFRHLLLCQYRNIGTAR
With `CCN(Cc1ccccc1C(F)(F)F)C(=O)C1(F)CCN(S(=O)(=O)c2ccc3[nH]ncc3c2)CC1`, the outcome was inactive. Then `CCN(Cc1ccccc1)C(=O)C1CCN(S(=O)(=O)c2ccc3c(c2)OCCO3)CC1`, with “inactive”. For the compound `CCCN(Cc1ccccc1C(F)(F)F)C(=O)C1CCN(S(=O)(=O)c2ccc3[nH]ncc3c2)CC1`, the outcome was inactive.

Regarding `CCN(Cc1ccccc1)C(=O)C1CCN(S(=O)(=O)c2ccc3[nH]ncc3c2)CC1`, the result was inactive. The entry for `CCN(Cc1ccccc1C(F)(F)F)C(=O)C1CCN(S(=O)(=O)c2ccc3cn[nH]c3c2)CC1` is “inactive”; for `CCN(C(=O)C1CCN(S(=O)(=O)c2ccc(-n3cccn3)cc2)CC1)[C@H](C)c1ccccc1` it is “inactive”. For `CCN(C(=O)C1CCN(S(=O)(=O)c2ccc3[nH]ncc3c2)CC1)[C@H](C)c1ccccc1`, the outcome was inactive. Then `CCN(Cc1ccccc1)C(=O)C1CCN(S(=O)(=O)c2ccc3cn[nH]c3c2)CC1`, with “inactive”; and `CCN(C(=O)C1CCN(S(=O)(=O)c2ccc(OC)cc2)CC1)[C@H](C)c1ccccc1`, with “inactive”. On to `CCN(Cc1ccccc1C(F)(F)F)C(=O)C1CCN(S(=O)(=O)c2ccc3[nH]ncc3c2)CC1`, for which the result was inactive. With `CCN(Cc1ccccc1Cl)C(=O)C1CCN(S(=O)(=O)c2ccc3[nH]ncc3c2)CC1`, the outcome was inactive.
